Results on 6 molecules are retold here after PubChem BioAssay (NCATS).

Values joined by “and” are separate entries in the source; they are usually repeats but may differ in a detail not shown here. Equal values may be shown once. Inconclusive results are not listed. Active and inactive are the calls of the source. Unless noted, calls follow the shape of the dose curve; as a rule, active = well fitted curve in the direction sought with a large enough effect; inconclusive = small, poorly fitted or top-dose-only effect, or another doubt; inactive = no such curve, though single readings can be large; an effect the other way counts as inactive or inconclusive. Where only a bound is given, the exact number is not on record here.

Assay [1] is described as follows: Cell Viability - MRC5 (AID 434; calls by dose curve;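 also: potency is read from the fitted curve at half-maximal effect; cells exposed to compound for 40 hours at 37 °C; potency reflects cytotoxicity seen as loss of intracellular ATP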). The conditions noted are these: MRC5 lung fibroblast viability, qHTS. Put shortly: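 Decrease in intracellular ATP, quantified by luciferase light output, reflects compound toxicity toward MRC5 cells exposed for 40 hr in complete culture medium. Concentration-response curves, scaled between DMSO and 100 uM tamoxifen, gave AC50 values.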
In general terms: qHTS replaces the single test concentration by a dilution series.

A short description of assay [2]: Cell Viability - SK-N-SH (AID 435; calls by dose curve;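 also: potency is read from the fitted curve at half-maximal effect; compound exposure lasted 40 h at 37 °C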). To be noted: SK-N-SH neuroblastoma cell viability qHTS. Put shortly:
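Human neuroblastoma line, 40 h exposure at 37 °C, ATP quantified via luciferase luminescence; DMSO and 100 uM tamoxifen define 0 and 100% inhibition for AC50 fitting.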

Assay [3] can be described thus: Cellular Toxicity (caspase-3) Jurkat (AID 655).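 Also: cells exposed to compound for 16 h at 37 °C before reading.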 To be noted: Jurkat caspase-3 activation, luminescence; caspase-3 activation: at 92.2 µM (top of the series), DMSO = 0%, tamoxifen = 100%. Put shortly: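 qHTS in human Jurkat T-cell leukemia line: 16 hr compound treatment at 37 °C, caspase-3/7 activity measured by Caspase-Glo luminescence. AC50 derived from Hill equation.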

Assay [4] is described as follows: Cellular Toxicity (caspase-3) HUV-EC-C (AID 656).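 Also: cells exposed to compound for 16 h.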 To be noted: HUV-EC-C cells, caspase-3 activation (apoptosis), vehicle = 0, 100 µM tamoxifen = 100%; series mostly up to 92.2 µM. Put shortly:
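Concentration-dependent caspase 3/7 induction was assessed in HUV-EC-C cells exposed for 16 hours. Data scaled between DMSO and tamoxifen (100 uM) controls.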

A short description of assay [5]: Cellular Toxicity (caspase-3) H-4-II-E (AID 663).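 Also: cells exposed to compound for 16 hr before readout.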 To be noted: H-4-II-E rat hepatoma; Potency: caspase-3 activation; series mostly up to 92.2 µM. The method in brief: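 Caspase 3/7 activation measured in H-4-II-E cells in complete culture medium after 16 hr treatment at 37 °C, using luciferase-coupled substrate readout; AC50 values come from Hill-equation fits of normalized concentration-response data.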

The nature of assay [6]: MultiTox-Fluor Cytotoxicity Assay - LYMP1-001 - Live Cells (AID 947).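 Also: 0% = DMSO only and full inhibition = tetraoctylammonium bromide control.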 To be noted: LYMP1-001 lymphoblastoid cells, live-cell protease fluorescence viability; series mostly up to 92.2 µM.
Assay [7] in a line: Cell Viability - LYMP1-002 - Assay at 16 hr (AID 948).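 Also: 0% = DMSO alone and full effect = 92 µM tetraoctylammonium bromide.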 The conditions noted are these: LYMP1-002 lymphoblastoid cell viability; series mostly up to 92.2 µM. The method in brief:
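In this qHTS, lymphoblastoid LYMP1-002 cells (human) receive compounds for 16 hr at 37 C. Viability is taken from CellTiter-Glo ATP luminescence, and AC50 derives from standard Hill fits.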

Assay [8] is described as follows: Cell Viability - LYMP2-004 (AID 966).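 Also: cells exposed to compound for 24 h; plate controls were DMSO only for no effect and tetraoctylammonium bromide control for full effect; nearly all actives have a fitted effect of over 65% in size.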 To be noted: LYMP2-004 lymphoblastoid cell viability, qHTS; series mostly up to 92.2 µM. The method in brief:
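qHTS cytotoxicity: human lymphoblastoid line, 24 hr compound treatment, 37 C, complete medium. Viability read as cellular ATP via luciferase luminescence; tetraoctylammonium bromide served as positive control.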

The nature of assay [9]: Cell Viability - LYMP2-015 (AID 971).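 Also: cells exposed to compound for 24 h; 0% = DMSO only and full effect = 92 µM tetraoctylammonium bromide; nearly all actives have a fitted effect of over 55% in size.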 To be noted: LYMP2-015 lymphoblastoid cell viability; series mostly up to 92.2 µM. Put shortly:
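Cells are seeded at 2500 per well and incubated 5 hr at 37 C. Compounds are added across a concentration series for 24 hr at 37 C. CellTiter-Glo is added, and luminescence is read after 30 min at room temperature.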

Assay [10] can be described thus: Cell Viability - LYMP2-019 (AID 973).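 Also: cells exposed to compound for 24 h at 37 °C; 0% = DMSO alone and full effect = 92 µM tetraoctylammonium bromide; nearly all actives have a fitted effect of over 55% in size.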 The conditions noted are these: LYMP2-019 lymphoblastoid cell line viability; series mostly up to 92.2 µM. The method in brief:
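Cytotoxicity is scored as a concentration-dependent drop in cellular ATP after cells (2500/well) receive compound for 24 hr at 37 C. Tetraoctylammonium bromide serves as positive control.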

Assay [11] in a line: Cell Viability - LYMP2-007 (AID 979).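 Also: cells exposed to compound for 24 h before reading; 0% = DMSO only and the negative end = 92 µM tetraoctylammonium bromide; nearly all actives have a fitted effect of over 60% in size.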 To be noted: LYMP2-007 lymphoblastoid cell viability; series mostly up to 92.2 µM. Put shortly: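 Cells are seeded at 2500 per well and rested 5 hr. Compounds are then added over a concentration series for 24 hr at 37 C. CellTiter-Glo is added for 30 min at room temperature before luminescence reading.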
Assay [12] in a line: Cell Viability - LYMP2-008 (AID 980).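 Also: cells exposed to compound for 24 h at 37 °C; % is scaled to controls: 0 for no effect and ±100 for the full control effect; nearly all actives have a fitted effect of over 60% in size.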 The conditions noted are these: LYMP2-008 lymphoblastoid cell viability, qHTS; series mostly up to 92.2 µM. The method in brief:
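Cells seeded at 2500/well and rested 5 hr at 37 C; compounds added over a concentration range and incubated 24 hr at 37 C; CellTiter-Glo added, 30 min at room temperature; luminescence read and AC50 fitted with Hill model.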

Assay [13] in a line: Cell Viability - LYMP2-014 (AID 983).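 Also: cells exposed to compound for 24 h at 37 °C; plate controls were DMSO only for no effect and 92 µM tetraoctylammonium bromide for full effect; nearly all actives have a fitted effect of over 50% in size.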 The conditions noted are these: LYMP2-014 lymphoblastoid cells, viability qHTS; series mostly up to 92.2 µM. The method in brief:
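Cells are plated at 2500/well and left 5 hr at 37 C. Compounds are added across a concentration range and incubated 24 hr at 37 C in complete medium. CellTiter-Glo is added, and luminescence is read after 30 min at room temperature.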

A short description of assay [14]: Cell Viability - LYMP2-018 (AID 985).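 Also: compound exposure lasted 24 hr at 37 °C; plate controls were DMSO only for no effect and tetraoctylammonium bromide at 92 µM for full effect; nearly all actives have a fitted effect of over 50% in size.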 The conditions noted are these: LYMP2-018 lymphoblastoid cells, viability (qHTS); series mostly up to 92.2 µM. Put shortly:
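Seed 2500 lymphoblastoid cells per well, incubate 5 hr at 37 C, add compound and incubate 24 hr at 37 C, add CellTiter-Glo, wait 30 min at room temperature, then read luminescence.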

Assay [15] can be described thus: Cell Viability - LYMP2-020 (AID 986).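 Also: cells exposed to compound for 24 h at 37 °C; plate controls were DMSO only for no effect and tetraoctylammonium bromide at 92 µM for full effect; nearly all actives have a fitted effect of over 55% in size.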 The conditions noted are these: series mostly up to 92.2 µM. Put shortly:
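Seed 2500 cells per well and incubate 5 hr at 37 C. Add compounds at a concentration series and incubate 24 hr at 37 C. Add CellTiter-Glo, wait 30 min at RT, read luminescence, and fit a Hill curve for AC50.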

Assay [16] is described as follows: Cell Viability - LYMP2-022 (AID 987).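 Also: 0% = DMSO alone and full effect = tetraoctylammonium bromide at 92 µM; nearly all actives have a fitted effect of over 55% in size.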 The conditions noted are these: LYMP2-022 lymphoblastoid cell viability; series mostly up to 92.2 µM. Put shortly:
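Cells were seeded at 2500 per well, rested 5 hr at 37 C, and treated with titrated compounds for 24 hr at 37 C. Cellular ATP was then quantified by luciferase luminescence, and AC50 values were derived from Hill-modelled concentration-response curves.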

A short description of assay [17]: Cell Viability - LYMP2-026 (AID 989).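 Also: cells exposed to compound for 24 h at 37 °C; % is scaled to controls: 0 for no effect and ±100 for the full control effect; nearly all actives have a fitted effect of over 50% in size.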 To be noted: LYMP2-026 lymphoblastoid cell viability, qHTS; series mostly up to 92.2 µM. Put shortly:
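Cells are seeded at 2500 per well and held 5 hr at 37 C. Compounds are added in concentration series for 24 hr, then CellTiter-Glo reagent is applied and luminescence read.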

A short description of assay [18]: qHTS assay for small molecule antagonists of retinoid X receptor alpha signaling (AID 588546).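 Also: cells stimulated with 9-cis-retinoic acid as agonist; % is scaled to controls: 0 for no effect and ±100 for the full control effect.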 To be noted: HEK293T RXRa-UAS-bla, beta-lactamase ratio, antagonist mode; measured here: W530 green channel, cytotoxicity proxy. The method in brief: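 Beta-lactamase reporter inhibition, read as CCF4 fluorescence ratio (ex 405, em 460/530 nm) after 2 h at RT. HEK293T UAS-bla cells, 2500/well, were stimulated with 9-cis-RA at 500 or 100 nM final alongside test compound for 18 h at 37 C.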

Assay [19] has as its target Voltage-gated inwardly rectifying potassium channel KCNH2 (Homo sapiens) (UniProt Q12809). In words: qHTS Assay for Small Molecule Inhibitors of the Human hERG Channel Activity (AID 588834).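 Also: top concentration of the series differs between compounds; % is scaled to controls: 0 for no effect and ±100 for the full control effect; lower thallium flux fluorescence means stronger hERG block; nearly all actives have a fitted effect of over 50% in size.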 The conditions noted are these: U2OS BacMam hERG, FluxOR thallium flux fluorescence; series mostly up to 92.2 µM. Put shortly: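 Homogeneous FluxOR thallium flux assay using hERG-expressing U2OS cells (BacMam). Compound treatment about 10 minutes preceded stimulation; reduced fluorescence taken as channel block.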

The target in assay [20] is Cytochrome P450 3A4 (Homo sapiens) (UniProt P08684). The assay can be described thus: qHTS Assay for Inhibitors and Substrates of Cytochrome P450 3A4 (AID 884). Also: nearly all actives have a fitted effect of over 50% in size. Also: potency is read from the fitted curve at half-maximal effect. The conditions noted are these: recombinant CYP3A4, Luciferin-PPXE luminescence; series mostly up to 57.1 µM. Put shortly: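 Luminescent readout of luciferin produced by CYP3A4 (20 nM) dealkylation of Luciferin-PPXE, 25 uM (its KM). NADPH-driven reaction ran 60 min at RT after 10 min compound preincubation; data scaled to 57 uM ketoconazole as 100% inhibition.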
Cytochrome P450 3A4 (Homo sapiens), sequence (P08684 whole entry, looked up): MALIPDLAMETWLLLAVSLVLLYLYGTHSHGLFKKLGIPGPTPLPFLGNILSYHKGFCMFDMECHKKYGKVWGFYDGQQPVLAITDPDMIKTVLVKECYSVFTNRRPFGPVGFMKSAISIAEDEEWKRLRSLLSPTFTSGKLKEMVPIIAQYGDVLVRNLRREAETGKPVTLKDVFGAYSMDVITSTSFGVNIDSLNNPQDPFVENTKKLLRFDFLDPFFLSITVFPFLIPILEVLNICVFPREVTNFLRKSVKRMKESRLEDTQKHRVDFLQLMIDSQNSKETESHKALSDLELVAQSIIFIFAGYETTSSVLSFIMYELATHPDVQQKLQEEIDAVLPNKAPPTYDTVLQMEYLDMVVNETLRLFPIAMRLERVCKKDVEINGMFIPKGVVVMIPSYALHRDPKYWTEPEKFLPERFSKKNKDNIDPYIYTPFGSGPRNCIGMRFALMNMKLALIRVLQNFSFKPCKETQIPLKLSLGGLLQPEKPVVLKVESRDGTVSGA

Voltage-gated inwardly rectifying potassium channel KCNH2 (Homo sapiens), sequence (Q12809 whole entry, looked up): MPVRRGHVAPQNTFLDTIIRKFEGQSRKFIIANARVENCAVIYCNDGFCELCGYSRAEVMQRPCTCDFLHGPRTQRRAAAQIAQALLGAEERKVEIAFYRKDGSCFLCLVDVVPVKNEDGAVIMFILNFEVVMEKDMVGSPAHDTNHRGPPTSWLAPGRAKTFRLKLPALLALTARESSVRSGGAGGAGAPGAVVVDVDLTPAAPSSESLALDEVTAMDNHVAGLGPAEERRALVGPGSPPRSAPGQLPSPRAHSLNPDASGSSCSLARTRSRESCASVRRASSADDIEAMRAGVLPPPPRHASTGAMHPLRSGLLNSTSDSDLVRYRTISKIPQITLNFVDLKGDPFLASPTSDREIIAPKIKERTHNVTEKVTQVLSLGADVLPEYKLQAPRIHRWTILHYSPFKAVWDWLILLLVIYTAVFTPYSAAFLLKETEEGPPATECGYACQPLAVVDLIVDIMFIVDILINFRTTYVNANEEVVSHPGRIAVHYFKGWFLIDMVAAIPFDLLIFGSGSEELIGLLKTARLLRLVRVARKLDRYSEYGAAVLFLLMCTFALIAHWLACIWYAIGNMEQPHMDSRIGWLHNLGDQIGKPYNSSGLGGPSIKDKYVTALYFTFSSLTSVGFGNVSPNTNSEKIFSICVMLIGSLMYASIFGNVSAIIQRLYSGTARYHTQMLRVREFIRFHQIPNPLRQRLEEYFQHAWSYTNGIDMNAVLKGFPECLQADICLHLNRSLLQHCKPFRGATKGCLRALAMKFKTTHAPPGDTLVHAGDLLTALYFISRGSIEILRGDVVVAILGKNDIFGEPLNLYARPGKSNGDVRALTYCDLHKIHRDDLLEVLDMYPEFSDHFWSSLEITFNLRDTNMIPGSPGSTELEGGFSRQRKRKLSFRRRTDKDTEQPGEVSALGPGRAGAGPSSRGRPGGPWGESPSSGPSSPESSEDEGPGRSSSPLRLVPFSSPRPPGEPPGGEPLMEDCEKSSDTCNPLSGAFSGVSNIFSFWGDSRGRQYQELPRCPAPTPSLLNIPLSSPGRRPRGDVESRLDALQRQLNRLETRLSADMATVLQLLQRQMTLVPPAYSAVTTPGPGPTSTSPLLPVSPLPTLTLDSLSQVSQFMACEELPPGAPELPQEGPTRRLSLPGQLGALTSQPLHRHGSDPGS

On to `CCOC(=O)CC(SP(=O)(OC)OC)C(=O)OCC` (stereo not given), for which the Potency in assay [1] and in assay [2] was > 92 µM (inactive) throughout. In addition, the caspase-3 activation in [3] is 1.26% (inactive). For the same molecule, the molecule was classed as inactive in [4], in assay [6] and in assay [7]. The Potency result in assay [5], in assay [8], in assay [9], in [10], in assay [11] and in [12] was “inactive” throughout. Also, the Potency entry in assay [13], in [14], in assay [15], in assay [16], in [17] and in assay [19] was “inactive” throughout. In addition, in [18], the max response is 7.78% and 5.62%.

For the molecule `CC(C)[N+](=O)[O-]`, the Potency in assay [1] and in assay [2] was > 92 µM (inactive) in each case. Also, the caspase-3 activation in assay [3] is 1.63% (inactive). Further, the molecule was called inactive in assay [4], in [6] and in assay [7]. The Potency entry in assay [5], in [20], in [8], in assay [9], in assay [10] and in assay [11] was “inactive” each time. The Potency entry in assay [12], in [13], in [14], in [15], in assay [16] and in assay [17] was “inactive” throughout. In assay [19], the Potency entry is “inactive”. Further, the max response in assay [18] was 10.7%.

As to `Oc1c(Cl)c(Cl)cc(Cl)c1Cl`, the Potency in [1] was > 92 µM (inactive). Besides, the caspase-3 activation in assay [3] is 83.2% (active). For the same molecule, the call in assay [4], in [6] and in [7] was inactive. Also, the Potency result in [5], in [20], in assay [8], in [9], in assay [10] and in [11] was “inactive” each time. For the same molecule, the Potency entry in assay [12], in [13], in [14], in assay [15], in [16] and in [17] was “inactive” each time. For the same molecule, in [19], the Potency result is “inactive”. Besides, the max response in assay [18] is -8.85%.

As for `O=[N+]([O-])c1cc(Cl)c(Cl)c(Cl)c1`, the Potency in [1] and in assay [2] was > 92 µM (inactive) throughout. For the same molecule, the Potency entry in [5], in assay [20], in [8], in assay [9], in assay [10] and in [11] was “inactive” in each case. The Potency result in [12], in assay [13], in assay [14], in assay [15], in assay [16] and in assay [17] was “inactive” throughout. Moreover, the Potency result in assay [19] was “inactive”. For the same molecule, the call in [6] and in assay [7] was inactive. Besides, in assay [18], the max response is -6.59%.

As to `Nc1ncc([N+](=O)[O-])s1`, the Potency in [1] and in assay [2] was > 92 µM (inactive) throughout. Besides, the caspase-3 activation in assay [3] was -1.21% (inactive). The result in assay [4], in assay [6] and in [7] was inactive. Further, the Potency result in [5], in assay [20], in [9], in assay [10], in [11] and in [12] was “inactive” throughout. The Potency entry in [13], in [14], in assay [15], in assay [16], in [17] and in assay [19] was “inactive” each time. In [18], the max response is -7.58%.

Regarding `Cc1cc(N=Nc2ccccc2C)ccc1N`, the Potency in assay [1] was > 92 µM (inactive); in assay [2], > 92 µM (inactive); in assay [20], 5.01 µM (active). Also, in assay [3], the caspase-3 activation was 2.76% (inactive). In addition, the molecule was called inactive in [4], in assay [6] and in [7]. Further, the Potency entry in [5], in assay [8], in assay [9], in assay [10], in assay [11] and in [12] was “inactive” in each case. For the same molecule, the Potency entry in assay [13], in [14], in assay [15], in assay [16], in assay [17] and in [19] was “inactive” throughout. Moreover, the max response in assay [18] is -7.48%.
